Data reported in PubChem BioAssay (NCATS).
Results filed as inconclusive are left out. A call without a number means that no potency is given here. Activity calls are given as the source filed them. Calls follow the shape of the dose curve; as a rule, active = well fitted curve in the direction sought with a large enough effect; inconclusive = small, poorly fitted or top-dose-only effect, or another doubt; inactive = no such curve, though single readings can be large; an effect the other way counts as inactive or inconclusive.

Tests used:
[1] = system: Zika virus NS2B-NS3 protease (linked construct); assay: Primary screen NINDS Rhodamine qHTS for Zika virus inhibitors (AID 1347160); also: potency is read from the fitted curve at half-maximal effect; nearly all actives have a fitted effect of over 55% in size
How it was run: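 Enzyme (25 nM, linked NS2B-NS3) was preincubated 15 min with compound in 10 mM Tris-HCl pH 8.0, 0.01% Tween 20. Rhodamine110 substrate (1.5 microM) was then added and fluorescence read at start and after 15 min.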

[2] = OV-KATE Cancer Cell Toxicity qHTS against the NCATS CANVASS Library (AID 1347345); also: potency is read from the fitted curve at half-maximal effect
How it was run: (§1)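 Per well, 1000 cells; exposure 72 h with compound at 11 final concentrations; readout CellTiter-Glo luminescence.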

[3] = HPAF-II Cancer Cell Toxicity qHTS against the NCATS CANVASS Library (AID 1347346); also: nearly all actives have a fitted effect of over 55% in size; also: potency is read from the fitted curve at half-maximal effect
How it was run: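 First, HPAF-II cells are plated (1000 cells/well) and held 4 h at 37 degrees C. Next, compounds are pin-transferred as an 11-point series. After 72 h, CellTiter-Glo is added and luminescence measured.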

[4] = UWB1.289 Cancer Cell Toxicity qHTS against the NCATS CANVASS Library (AID 1347347); also: nearly all actives have a fitted effect of over 60% in size; also: potency is read from the fitted curve at half-maximal effect
How it was run: as §1

[5] = Panc-1005 Cancer Cell Toxicity qHTS against the NCATS CANVASS Library (AID 1347349); also: nearly all actives have a fitted effect of over 60% in size; also: potency is read from the fitted curve at half-maximal effect
How it was run: as §1

[6] = U-118MG Cancer Cell Toxicity qHTS against the NCATS CANVASS Library (AID 1347351); also: potency is read from the fitted curve at half-maximal effect
How it was run: as §1

[7] = COV-362 Cancer Cell Toxicity qHTS against the NCATS CANVASS Library (AID 1347352); also: potency is read from the fitted curve at half-maximal effect
How it was run: (§2)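 First, 1000 cells go into each well and rest for 4 hours. Next, an 11-point dilution range is pinned in. Plates then incubate 72 hours before CellTiter-Glo addition and luminescence reading.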

[8] = A2780 Cisplatin Sensitive Ovarian Cancer Cell Toxicity qHTS against the NCATS CANVASS Library (AID 1347353); also: nearly all actives have a fitted effect of over 60% in size; also: potency is read from the fitted curve at half-maximal effect
How it was run: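 Cells are plated at 750 per well and rest for 4 hours. Compounds are added across eleven concentrations, and incubated 72 hours before ATP is quantified by luminescence.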

[9] = UWB1.289-WTBRCA1 Cancer Cell Toxicity qHTS against the NCATS CANVASS Library (AID 1347354); also: potency is read from the fitted curve at half-maximal effect
How it was run: as §2

[10] = HEK293 18hr Apoptosis Induction qHTS against the NCATS CANVASS Library (AID 1347357); also: potency is read from the fitted curve at half-maximal effect
How it was run: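 HEK293 cells (500/well, DMEM + 10% FBS) treated with an 11-point series for 18 h at 37 degrees C. Caspase-3/7 activity read by Caspase-Glo luminescence after 15 min at room temperature.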

[11] = HEK293 12hr Apoptosis Induction qHTS against the NCATS CANVASS Library (AID 1347361); also: potency is read from the fitted curve at half-maximal effect
How it was run: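 HEK293 cells (500/well) were exposed to an 11-point qHTS concentration series for 12 hours at 37 degrees C. Caspase-3/7 activity was then read by DEVD-substrate luciferase luminescence after 15 min at room temperature.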

[12] = qHTS for ATAD5 Agonist screened against the NCATS CANVASS Library (AID 1347367);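 also: luciferase reporter driven by ATAD5 which rises upon DNA damage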
How it was run: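 Luciferase reporter under ATAD5 control, stably integrated in HEK293T cells (2000/well). Compounds (11 points) incubated 16 h at 37C; viability read first by CellTiter-Fluor, then luminescence reporting ATAD5 activation. MMS positive control.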

[13] = MCF7 Cancer Cell Toxicity qHTS against the NCATS CANVASS Library (AID 1347369); also: potency is read from the fitted curve at half-maximal effect
How it was run: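 MCF7 cells (500/well) were exposed 72 h at 37 °C to compounds in an 11-point series. Viability was read as ATP content by CellTiterGlo luminescence.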

[14] = qHTS for ATAD5 Antagonist screened against the NCATS CANVASS Library (AID 1347370); also: nearly all actives have a fitted effect of over 65% in size; also: potency is read from the fitted curve at half-maximal effect
How it was run: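 Compounds (11-point) co-dosed with 10 µM 5-FUrd for 16 h at 37 °C onto HEK293T-ATAD5 luciferase reporter cells. Viability measured by CellTiter-Fluor fluorescence, then ATAD5 reporter signal by luminescence.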

[15] = J3T Cancer Cell Toxicity qHTS against the NCATS CANVASS Library (AID 1347371); also: potency is read from the fitted curve at half-maximal effect
How it was run: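 Luminescence from CellTiterGlo, reporting cellular ATP, serves as the viability measure after 72 hr compound treatment of J3T canine glioma cells seeded at 500 cells/well.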

[16] = target: Nuclear receptor subfamily 1 group I member 3 (Homo sapiens) (UniProt Q14994); assay: qHTS for Constitutive Androstane Receptor (CAR) Agonist screened against the NCATS CANVASS Library (AID 1347373);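 also: every well also contained 1.5 µM PK11195 alongside the test compound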
Sequence of Nuclear receptor subfamily 1 group I member 3 (Homo sapiens) (Q14994 whole entry, looked up): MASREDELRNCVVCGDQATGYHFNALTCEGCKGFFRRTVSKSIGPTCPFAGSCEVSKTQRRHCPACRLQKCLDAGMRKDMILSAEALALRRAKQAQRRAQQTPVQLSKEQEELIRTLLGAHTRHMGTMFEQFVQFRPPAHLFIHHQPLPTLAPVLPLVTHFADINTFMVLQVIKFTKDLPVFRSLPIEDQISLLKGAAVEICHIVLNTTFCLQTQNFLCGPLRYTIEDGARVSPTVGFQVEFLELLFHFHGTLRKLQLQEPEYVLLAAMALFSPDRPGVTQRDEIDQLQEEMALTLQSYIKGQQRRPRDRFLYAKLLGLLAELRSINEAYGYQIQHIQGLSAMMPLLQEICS
How it was run: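 Cells were plated and allowed to attach for 4hr, then dosed with compound in an 11-point series alongside 1.5uM PK11195. After 24hr at 37C, viability was measured fluorometrically and CAR-driven CYP2B6 reporter luminescence was recorded.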

[17] = qHTS for Inflammasome Signaling Inhibitors: IL-1-beta AlphaLISA screen against the NCATS CANVASS Library (AID 1347379);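 also: human THP-1 cells primed with LPS then triggered with ATP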
How it was run: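 Secreted IL-1B from human THP-1 cells quantified by AlphaLISA 16 hr after compound addition (final up to 57.5 uM). A 1 hr compound pretreatment preceded inflammasome activation with 250 ng/mL LPS plus 1.25 mM ATP (final).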

[18] = Inflammasome Signaling qHTS Counterscreen: IL-1-beta AlphaLISA counterscreen against the NCATS CANVASS Library (AID 1347381);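 also: cell-free check with purified IL-1β in medium and no THP-1 cells; series mostly up to about 57 µM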
How it was run: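 Purified IL-1-beta (4 pg/well) + compound, 11-pt conc. series; acceptor beads 6 ug/mL + biotin-Ab 0.6 nM final, 1 h RT; SA-donor 24 ug/ml final, 30 min dark RT; read ex 680/em 615.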

[19] = Cytotoxicity qHTS for assessment of Hepg2 cells membrane integrity screened against the NCATS CANVASS Library (AID 1347387)
How it was run: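 Cells were seeded at 2000 per well and left overnight to attach. Compounds were pin-transferred to give 0.59 nM - 46 uM in an 11-point series and incubated 5 hr at 37C. CytoTox-ONE reagent was added and, after 10 min at room temperature, fluorescence (ex 560, em 590 nm) was read.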

[20] = Vero-766 cells viability qHTS against the NCATS CANVASS Library: Counterscreen for Zika virus inhibition assay (AID 1347394); also: nearly all actives have a fitted effect of over 60% in size; also: potency is read from the fitted curve at half-maximal effect
How it was run: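 Vero 766 cells (1000/well), without Zika virus, were exposed to compounds for 72 h at 37C. Viability was measured by CellTiter Glo luminescence. Media-only wells served as 100% inhibition.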

Compound	Potency [1]	Potency [2]	Potency [3]	Potency [4]	Potency [5]	Potency [6]	Potency [7]	Potency [8]	Potency [9]	Potency [10]	Potency [11]	Potency [12]	Potency [13]	Potency [14]	Potency [15]	outcome [16]	Potency [17]	outcome [18]	outcome [19]	Potency [20]
C/C(=C\[C@H](C)C(=O)CCCC1CC(=O)NC(=O)C1)C(O)[C@@H](C)[C@H](O)C/C=C/CC/C=C/C(=O)O (some centres undefined)	55.3 µM (active)	inactive	inactive	inactive	inactive	inactive	inactive	inactive	inactive	inactive	inactive	inactive	inactive	inactive	inactive	inactive	inactive	inactive	inactive	inactive
C/C=C/C(=O)[C@@H](C)C1=CC(=O)C2=C(O[C@@]34CC[C@H](O)C(C)(C)[C@@H]3CC[C@H](C)[C@@]4(C)C2)C1=O	49.3 µM (active)	8.38 µM (active)	3.75 µM (active)	21.1 µM (active)	4.21 µM (active)	–	–	1.66 µM (active)	–	–	9.35 µM (active)	inactive	13.1 µM (active)	7.41 µM (active)	5.26 µM (active)	inactive	3.43 µM (active)	inactive	inactive	18.6 µM (active)
CNc1ccc(Cl)cc1C(=O)OC[C@]1(C)[C@H]2CC[C@]3(C)[C@@H](C[C@@H](OC)[C@H](C)[C@H]3C3=C(O)C(=O)OC3O)[C@]2(C)CC[C@H]1O (some centres undefined)	6.21 µM (active)	inactive	inactive	inactive	inactive	inactive	inactive	inactive	inactive	inactive	inactive	inactive	inactive	inactive	inactive	inactive	inactive	inactive	inactive	inactive
CCCCCCCCCCCCCCC[C@H](O)C[C@@H](O)C[C@@H](O)C[C@@H](O)C[C@@H](O)C[C@H]1CC=CC(=O)O1	44 µM (active)	2.11 µM (active)	4.21 µM (active)	2.11 µM (active)	1.88 µM (active)	2.11 µM (active)	3.34 µM (active)	0.743 µM (active)	3.34 µM (active)	16.6 µM (active)	9.35 µM (active)	inactive	7.39 µM (active)	26.3 µM (active)	3.72 µM (active)	inactive	3.06 µM (active)	inactive	–	5.24 µM (active)
CCCCCCCCCCCCCCCC(=O)OC/C=C(\C)CCCC(C)CC(C)C(C)C (centres undefined)	55.3 µM (active)	inactive	0.298 µM (active)	inactive	–	inactive	inactive	inactive	inactive	inactive	inactive	inactive	inactive	inactive	inactive	inactive	inactive	inactive	inactive	inactive
C=C1C[C@@]23C=CC(=O)[C@@](C)(CCC(=O)Nc4c(O)ccc(C(=O)O)c4O)C2C[C@@H]1CC3 (some centres undefined)	27.7 µM (active)	inactive	inactive	inactive	inactive	inactive	inactive	inactive	inactive	inactive	inactive	inactive	inactive	inactive	inactive	inactive	inactive	inactive	inactive	inactive
